# The entries come from a sample that favours hits as a whole.
# HT1080 IDH1KD tx = qHTS for induction of synthetic lethality in tumor cells producing 2HG: qHTS for the HT-1080-IDH1KD cell line. HT-1080 IDH1 knockdown viability, ATP luminescence, 48 h. 360,000 compounds, 2% hits. AID 686971, 2013. Potency, µM (titrated, usually from 46.1 µM), for the others: at the highest dose activity, negative = toxicity, usual class: cytotoxic;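 also: potency is read from the fitted curve at half-maximal effect; 0% = DMSO wells and -100% = cell-free medium wells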
#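 Viability of IDH1-knockdown HT-1080 fibrosarcoma cells was assessed by CellTiter-Glo after 48 h at 37 °C with titrated compound; concentration-effect curves were classified by fit quality and response size.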
# ALOX12 inh = Primary qHTS assay for inhibitors of human arachidonate 12S-lipoxygenase (ALOX12): Round 2; Polyunsaturated fatty acid lipoxygenase ALOX12 (Homo sapiens), P18054; purified 12hLO, xylenol orange hydroperoxide absorbance; Potency, µM (highest dose often 108 µM), for inactives: at the highest dose activity change, negative = inhibition, usual class: inhibitors; 580,000 compounds, 1.1% hits; also: potency is read from the fitted curve at half-maximal effect
# Target sequence (P18054 whole entry, looked up): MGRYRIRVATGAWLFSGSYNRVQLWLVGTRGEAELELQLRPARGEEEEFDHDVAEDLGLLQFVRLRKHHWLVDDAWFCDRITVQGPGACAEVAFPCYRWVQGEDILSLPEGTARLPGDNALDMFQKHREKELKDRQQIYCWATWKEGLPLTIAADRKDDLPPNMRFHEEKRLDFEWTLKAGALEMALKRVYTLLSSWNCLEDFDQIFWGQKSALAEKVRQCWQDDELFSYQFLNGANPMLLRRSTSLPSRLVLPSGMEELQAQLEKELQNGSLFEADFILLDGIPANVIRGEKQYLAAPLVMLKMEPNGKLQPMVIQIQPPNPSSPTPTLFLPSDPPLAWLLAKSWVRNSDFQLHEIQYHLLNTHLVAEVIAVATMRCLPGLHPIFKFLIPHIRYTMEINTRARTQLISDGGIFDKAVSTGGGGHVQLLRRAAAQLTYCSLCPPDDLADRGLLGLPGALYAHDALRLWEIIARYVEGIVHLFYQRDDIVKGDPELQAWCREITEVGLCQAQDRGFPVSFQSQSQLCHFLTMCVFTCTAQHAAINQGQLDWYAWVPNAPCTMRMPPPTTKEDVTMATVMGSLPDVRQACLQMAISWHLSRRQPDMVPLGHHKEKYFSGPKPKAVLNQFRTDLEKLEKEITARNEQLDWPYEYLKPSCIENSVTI
#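 Purified human 12hLO (150 nM final) in 25 mM Hepes, 0.01% Triton X-100, pH 7.0 was preincubated 15 min at room temperature with compound. Then 40 uM arachidonic acid was added, 30 min. Hydroperoxide was read by Fe-XO absorbance ratio 573/405 nm.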
# IL1B secr inh = qHTS for Inhibitors of Inflammasome Signaling: IL-1-beta AlphaLISA Primary Screen; THP-1 LPS/ATP IL-1B secretion, AlphaLISA, 16 h; active compounds read low; activity change, % at 57.5 µM; 360,000 compounds, 4.7% hits; in the data active = activity change below about -50%; inconclusive = mostly about -30% to -49%
#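 Secreted IL-1B measured by AlphaLISA bead assay after 16 h compound exposure of THP-1 cells; compounds (final up to 57.5 uM) added 1 h before LPS (250 ng/mL) and ATP (1.25 mM) stimulation; lower signal means less secretion.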
# TDP1 cell CPT = qHTS for Inhibitors of human tyrosyl-DNA phosphodiesterase 1 (TDP1): qHTS in cells in presence of CPT | chicken DT40 Tdp1-/-;hTDP1 cells + 20 nM CPT, ATP luminescence, 48 h | Potency, µM (highest dose often 46.2 µM), for the others: at the top dose activity change, negative = growth inhibition, actives largely listed as inhibitors | 420,000 compounds, 12% hits; also: potency is read from the fitted curve at half-maximal effect; nearly all actives have a fitted effect of over 55% in size
#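 Cell growth measured by CellTiter-Glo luminescence after a minimum 48 h, 37 C compound exposure with 20 nM CPT in Tdp1-knockout DT40 cells stably expressing hTDP1, seeded 400/well; qHTS titration format.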
# HT1080-NT tox = qHTS for induction of synthetic lethality in tumor cells producing 2HG: qHTS for the HT-1080-NT fibrosarcoma cell line; HT-1080-NT fibrosarcoma viability, CellTiter-Glo ATP luminescence, 48 h; Potency, µM (titrated, usually from 46.1 µM), for the others: at the top dose activity, negative = less viability, actives largely listed as cytotoxic; 360,000 compounds, 1.6% hits; AID 686970, 2013;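 also: NT is the 2HG producing partner of a matched IDH1 knockdown line; potency is read from the fitted curve at half-maximal effect; 0% = DMSO-treated cells and -100% = media-only wells without cells; nearly all actives have a fitted effect of over 55% in size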
#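 Viability of the 2HG-overproducing fibrosarcoma line after 48 hours of compound exposure at 37 degrees C was determined by luminescence with CellTiter-Glo, and concentration-effect curves were then fitted and categorized.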
# DT40 TDP1 no CPT = qHTS for Inhibitors of human tyrosyl-DNA phosphodiesterase 1 (TDP1): qHTS in cells in absence of CPT; DT40 Tdp1-/- hTDP1 cells, no CPT, ATP luminescence, 48 h; Potency, µM (top dose mostly 46.2 µM), for the others: at the top dose activity change, negative = growth inhibition, actives largely listed as inhibitors; 420,000 compounds, 15% hits; AID 686978, 2013; also: potency is read from the fitted curve at half-maximal effect; nearly all actives have a fitted effect of over 55% in size
#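 Seeded 400 DT40-hTDP1 cells/well (vehicle DMSO, no 20 nM CPT); pinned compounds; ≥48 hr at 37 °C; CellTiter-Glo luminescence as viability measure.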
# * hit, by the source's call; ? = inconclusive; . = not tested or not shown; [ ] = another dose, or the depositor's remark. Unless noted, calls follow the shape of the dose curve; as a rule, active = well fitted curve in the direction sought with a large enough effect; inconclusive = small, poorly fitted or top-dose-only effect, or another doubt; inactive = no such curve, though single readings can be large; an effect the other way counts as inactive or inconclusive. Unless noted, % is scaled to controls: 0 for no effect and ±100 for the full control effect.
SMILES,HT1080 IDH1KD tx,ALOX12 inh,IL1B secr inh,TDP1 cell CPT,HT1080-NT tox,DT40 TDP1 no CPT
CCN(CC)CCn1c(NCc2ccco2)nc2ccccc21,4.3%,?,-8.6,-17.0%,-0.3%,-13.2%
COCCNC(=O)c1cc2c(-c3ccccc3F)nn(C)c2s1,-15.7%,?,-54.0*,-25.0%,-7.3%,-23.0%
CCC[C@@H](CN[C@@H](CNC)[C@H](C)CC)NCC1CCC(C(C)(C)C)CC1 (stereo partly drawn),?,-8.0%,-52.5*,1.03µM*,?,0.651µM*
Cc1cc(N2CCC(C)CC2)nc(NCc2ccccc2)n1,-0.4%,?,-90.1*,?,-0.6%,16.4µM*
CSc1ncc(C(=O)Nc2ccc(Br)cn2)c(C)n1,-26.3%,0.0%,46.5,16.4µM*,-21.3%,?
CCC(NCc1c(C(=O)N2CCCCCC2)nc2cc(C)ccn12)c1ccc(C)cc1 (stereo not drawn),.,13.2%,.,.,.,.
COc1ccc(C(C#N)=Cc2ccc(NC(C)=O)cc2)cc1,2.4%,-23.8%,-7.2,-1.9%,9.9%,-26.2%
CNC(=O)c1ccsc1NC(=O)C1CCN(S(=O)(=O)c2ccc(Cl)s2)CC1,?,-1.1%,22.7,16.4µM*,?,?
COc1nc(N)c(C#N)c(-c2ccc(N(C)CCC#N)cc2)c1C#N,-7.0%,?,?,18.4µM*,-0.3%,7.31µM*
COc1ccccc1NS(=O)(=O)c1cc(NC(=O)c2sccc2C)ccc1N1CCCC1,2.5%,-12.6%,-14.2,?,-0.4%,?
O=C(c1ccc(Cn2cncn2)cc1)N1CCN(c2ccccc2F)CC1,.,-7.0%,.,.,.,.
Cc1ccccc1C(=O)Nc1ccc(Br)c(C)n1,0.5%,0.0%,-2.9,?,-1.5%,9.2µM*
CC1=CC2=C(C=O)C(=O)C(C)(O)C(O)C2=CO1 (stereo not drawn),-25.0%,9.7%,-61.7*,?,?,?
O=C(C=Cc1ccccc1)Nc1ccccc1,-7.1%,-13.7%,-68.6*,-28.6%,-11.3%,-25.3%
COC(=O)[C@@]1(Cc2ccc(F)cc2)[C@H]2c3cc(C(=O)N4CCCC4)n(CCF)c3C[C@H]2CN1C(=O)c1ccccc1,-13.9%,1.2%,?,23.1µM*,?,23.1µM*
Cc1noc(C)c1Cn1cnc(-c2ccccc2)c1-c1ccc(CO)o1,.,44.1%,.,.,.,.
COc1ccc2oc(=O)c(C(=O)Nc3ccccc3OC)cc2c1,.,3.5%,.,.,.,.
Cc1c(C=O)c2ccccc2n1CC(=O)NC(C)c1ccccc1 (stereo not drawn),-13.2%,-4.5%,-1.4,?,-24.3%,23.1µM*
C=C1C(=CC=C2CCCC3(C)[C@@H]([C@H](C)C=CC=CC(O)(CC)CC)CC[C@@H]23)C[C@@H](O)C[C@@H]1O (stereo partly drawn),.,-43.0%[57.4 µM],.,.,.,.
COC(=O)CNC(=O)c1cc(-c2ccncc2)nc2ccc(C)cc12,1.3%,0.0%,?,-1.1%,2.0%,3.2%
Cc1ccc2[nH]cc(CCNC(=O)/C=C/c3cccc(F)c3)c2c1,.,-14.9%,.,.,.,.
Cc1[nH]c2ccc(C(=O)N3CCCC3)cc2c1C,0.0%,-9.0%,-7.7,20.0%,-0.3%,-1.5%
